In PubChem BioAssay AID743279 (National Center for Advancing Translational Sciences (NCATS), 2014) one finds activity change data, which are given here for 57 compounds.

Hit rate of the full screen: of about 360,000 compounds, about 17,000 (4.7%) were called active. About 5% were inconclusive and are not listed. No stated cut-off is given here; in the data, active means activity change below about -50%; inconclusive means mostly about -30% to -49%; inactive means weaker than that. What follows is part of a selection rich in actives, with near analogues and random picks from the rest.
On the % scale 0 is the no-effect control and ±100 the full control effect.

The nature of this assay: qHTS for Inhibitors of Inflammasome Signaling: IL-1-beta AlphaLISA Primary Screen. Conditions: THP-1 LPS/ATP IL-1B secretion, 16 h; at 57.5 µM, active compounds read low. From the text:
Inflammasomes are a set of intracellular multi-protein complexes that enable autocatalytic activation of inflammatory caspases and drive the innate immune response to counter harmful agents. […] A qHTS assay, based on AlphaLISA technology, was developed to screen the Molecular Libraries Small Molecule Repository (MLSMR) to look for novel inflammasome inhibitors. The assay detects IL-1B using AlphaLISA anti-IL-1B acceptor and donor beads. A decreased emission signal, indicating reduced IL-1B secretion, is the desired outcome for this assay. NIH Chemical Genomics Center [NCGC] NIH Molecular Libraries Probe Centers Network [MLPCN] MLPCN Grant: MH095513 Assay Provider: Shyam Biswal Ph.D., Johns Hopkins University Immunity. 2012 Jul 27;37(1):85-95. PMID: 22819042 [2] Curr Pharm Des. 2012;18(16):2320-8. PMID: 22390695
Three microliters containing 3000 THP-1 cells were dispensed into the wells of solid, white, tissue culture treated Greiner 1,536-well plates. Library compounds and positive control, Glyburide, were pin-transferred (23 nL) by a Kalypsys pin-tool equipped with a 1,536-pin array, resulting in final compound concentration ranges of 2.5 nM to 57.5 uM. After 1 hr of cell culture incubation (37 °C, 5% CO2), 1 microL of 1 microg/mL lipopolysaccharide (250 ng/mL, final) and 5 mM ATP (1.25 mM, final) were added to stimulate the cells. After 16 hr of cell culture incubation with the compounds, 1.5 uL of anti-IL-1B acceptor beads (6 ug/mL, final) and biotinylated antibody (0.6 nM, final) were added to the plate, followed by a 1 hr incubation at ambient temperature. To detect the secreted IL-1B, 1.5 uL of AlphaLISA SA-Donor beads (24 ug/mL, final) were added, followed by 30 min of incubation in the dark at ambient temperature. The AlphaLISA signal was read by a PerkinElmer EnVision plate reader with an ultrasensitive luminescence detector and 1536 Plate HTS AlphaScreen aperture (excitation of 680nm and emission of 615nm).
On to `CCOC(=O)c1ccccc1NC(=O)COC(=O)CCC(=O)N1CCOCC1`, for which the activity change is -2.88% (inactive). With `Cc1ccc(C(=O)NC(C)C(c2cccs2)N2CCOCC2)cc1C` (configuration not stated), the activity change was -9.25% (inactive). The value for `CCOC(=O)C1(C)CCCN(C(=O)c2ccc(N(C)C)cc2)C1` (configuration not stated) was 9.68% (inactive); that for `CN(c1ccccc1)S(=O)(=O)c1cccc(NC(=O)Cc2c(F)cccc2Cl)c1` was 0% (inactive). Turning to `CCOC(=O)c1cccc(NC(=O)CN2C(=O)C3CC=CCC3C2=O)c1` (configuration not stated), the activity change was 14.4% (inactive). The figure for `O=C(/C=C/c1cn(-c2ccccc2)nc1-c1ccc2c(c1)OCCO2)NCCCN1CCOCC1` is -92.2% (active).

As to `CC(=O)C[C@@H]1OC[C@H](C)N1S(=O)(=O)c1ccc(C)cc1`, the activity change is -13.9% (inactive). The figure for `CCCCCNC(=O)C1C(=O)Nc2ccccc2C(=O)N1C(C)(C)C` (configuration not stated) is 6.47% (inactive). The figure for `COc1ccc2occ(C(=O)c3ccc(N=C(C)N(C)C)cc3)c2c1` is -57% (active); for `COc1ccc(-n2cc(CN(C)Cc3n[nH]c(=O)[nH]3)c(-c3cccc(F)c3)n2)cc1` it is -3.96% (inactive); for `CCOC(=O)c1ccc(CS(=O)c2ccc(Cl)cc2)o1` (configuration not stated) it is -4.53% (inactive). The figure for `CC(=O)c1c(C)n(-c2ccc(C)cc2)c2ccc(O)cc12` is 12.1% (inactive); for `CCOc1ccc(S(=O)(=O)NCCC(=O)NCC2CCCO2)cc1` (configuration not stated) it is 32.7% (inactive). `COc1ccc(CNC(=O)COC(=O)C2=Cc3ccccc3OC2)cc1`: the activity change is 1.65% (inactive). For `CC(=O)C12CC(C)=C(C)CC1CC1C3CCC4=CC(=O)CCC4(C)C3CCC12C` (configuration not stated), the activity change was -14.2% (inactive). As for `O=C(Nc1nnc([C@H]2C[C@H](O)[C@@H](CO)O2)s1)c1cccc(Cl)c1`, the activity change was 25.3% (inactive). As for `COc1ccc(CCN(C(=O)COc2ccccc2)c2nc(-c3ccccc3)cs2)cc1OC`, the activity change is -19.6% (inactive).

For the compound `COC(=O)c1sc2[nH]c(=S)n(N)c(=O)c2c1C`, the activity change was 6.13% (inactive). The value for `O=C(Nc1nnc(S(=O)(=O)N2CCCCCC2)s1)c1cccc(Br)c1` was -9.2% (inactive). Consider `CCOC(=O)[C@]12CCCC=C1N(Cc1ccc3c(c1)OCO3)C(=O)[C@H](CC(=O)NCc1cccs1)C2`, for which the activity change was 0% (inactive). For `COCC(=O)N(C)C[C@H]1Oc2cc(Br)ccc2S(=O)(=O)N([C@H](C)CO)C[C@H]1C`, the activity change is 20.9% (inactive). The figure for `Cc1cc(NCc2cccnc2)no1` is 3.61% (inactive). The figure for `Cc1sc2ccccc2c1CNC[C@H]1O[C@@H](n2ccc(=O)[nH]c2=O)[C@H](O)[C@@H]1O` is -9.54% (inactive).

On to `CNC(=S)N1CCN(c2ccccn2)CC1`, for which the activity change was -3.93% (inactive). The figure for `CCOCC(=O)Nc1ncc(S(=O)(=O)c2ccc([N+](=O)[O-])cc2)s1` is 20.1% (inactive); for `CC(=O)OC(C)C[N+](C)(C)C` (configuration not stated) it is -70.2% (active); for `Cc1cn(C2CC(O)C(CO)O2)c(=O)n(CCCc2ccccc2)c1=O` (configuration not stated) it is 0% (inactive).

Consider `COc1ccc(C(=O)Nc2ccc(C3(C#N)CCCC3)cc2)cc1OC`, for which the activity change is -55% (active). For the compound `COc1ccc(-c2nc3cnccn3c2NC(C)(C)CC(C)(C)C)cc1O`, the activity change is -71.3% (active). The figure for `Cc1ccc(Cn2cc(C(=O)NN)c(=O)c3ccc(F)cc32)cc1` is -11.4% (inactive).

Regarding `O=[N+]([O-])c1ccc(NCCCN2CCOCC2)c(Cl)c1`, the activity change is -21.3% (inactive). In the case of `Cc1cc(Br)ccc1NC(=S)NC1CCCC1`, the activity change was 0.7% (inactive).

For `CCn1c(/C=C/Nc2ccccc2)[n+](CC)c2ccc(C(=O)OCC(F)(F)F)cc21`, the activity change was -98.2% (active). The figure for `C[C@@H]1CC2=C(C(=O)OC(C)(C)O2)[C@@H](C2CC2)O1` is 32.1% (inactive). Consider `COc1ccc(-c2c(C#Cc3ccccc3)c3ccccc3n2C)cc1`, for which the activity change is -16.3% (inactive).

For the compound `CCN1C[C@@H]2[C@@H]3C(=O)N(Cc4ccccc4)C(=O)[C@@H]3[C@](C)(C1=O)N2C(=O)c1ccc(C(C)(C)C)cc1`, the activity change is 0% (inactive). For the compound `Cc1ccc(S(=O)(=O)/N=C2\C=C(NS(=O)(=O)c3ccc(C)cc3)C(=O)c3ccccc32)cc1`, the activity change is 57.7% (inactive). `Cc1c(C(=O)NCc2ccc(C#N)cc2)sc(=O)n1Cc1ccc(C(=O)N(C)C)cc1`: the activity change was -7.66% (inactive). The value for `COc1ccc(Cc2nnc(NC(=O)Cc3cccs3)s2)cc1` was 20.9% (inactive).

Take `CCOC(=O)[C@]12CCCC=C1N(CCC1=CCCCC1)C(=O)[C@H](CC(=O)NCCCCc1ccccc1)C2`: the activity change is -17.5% (inactive). For the compound `CC(C)Sc1nc(N)nc2c1ncn2C1OC(CO)C(O)C1O` (configuration not stated), the activity change is 16% (inactive).

Consider `O=C1CCC(C(=O)OCC(=O)Nc2ccc(OC(F)F)cc2)=NN1`, for which the activity change is -2.22% (inactive). With `O=C(Nc1ccc2c(c1)OCCO2)c1ccoc1`, the activity change is -12.9% (inactive). The value for `Cc1ccc(-c2nc(-c3ccncc3)no2)c(C)c1` was -25.6% (inactive); that for `CC1(Oc2cccc(F)c2)CCN(Cc2ccccc2OC(F)F)C1` (configuration not stated) was 29.5% (inactive); that for `Cc1[nH]c(C)c(S(=O)(=O)N2CCC(C)CC2)c1C(=O)N1CCCC1` was -16.2% (inactive). The value for `Cc1cc2cc3n(c2nn1)N=C(Cl)CC3` was -81.1% (active). The value for `CCCCCCCCCCOC(=O)Cn1c(COc2cccc(OC)c2)[n+](C)c2ccccc21` was -79.3% (active); that for `O=C(NC(Cc1c[nH]c2ccccc12)C(=O)N/N=C/c1ccc(Br)cc1)c1cccs1` (configuration not stated) was -61.1% (active). On to `COCCNC(=S)N1CCN(C)CC1`, for which the activity change is 26.6% (inactive).

In the case of `O=C(O)CSc1nccn1-c1cccc(Cl)c1`, the activity change is 14.2% (inactive).

In the case of `O=C(Cc1ccccc1)NC(=S)Nc1ccc(N2CCCCC2)cc1`, the activity change is -8.88% (inactive). Take `C=C1C(=O)[C@]23C[C@H]1CCC2[C@@]1(C)C(C[C@@H]3O)[C@](C)(C(=O)O)CC[C@@H]1O` (some centres not stated): the activity change was -91.2% (active).

For `Clc1ccc(-n2nnnc2-c2cnc(-c3ccccn3)nc2-c2cccs2)cc1`, the activity change is -21.9% (inactive). The figure for `C=CC(=O)OCCOCCOCCOCCOC(=O)C=C` is -108% (active). The value for `COc1ccc(-c2nc3ccc(Br)cn3c2Cc2ccc(C)cc2)cc1OC` was -15.5% (inactive); that for `CCC(C(=O)NC(C)(C)C)n1c(-c2ccccc2)nc2ccccc21` (configuration not stated) was 3.76% (inactive).
